Out of some 390,000 compounds screened, about 17,000 (4.4%) were called active. About 8% were inconclusive and are not listed. Calls follow the shape of the dose curve; as a rule, active = well fitted inhibition curve with a large enough effect; inconclusive = small, poorly fitted or top-dose-only effect; inactive = no such curve, though single readings can be large or run the other way. The list comes from a sample in which actives are over-represented; it also holds similar structures and randomly drawn compounds. A call without a number means that no potency is given here.
Potency is read from the fitted curve at half-maximal effect.

The target of this experiment is Lysine-specific demethylase 4A (Homo sapiens) (UniProt O75164). Kind of experiment: qHTS Assay for Inhibitors of JMJD2A-Tudor Domain. Also: nearly all actives have a fitted effect of over 50% in size. The following applies: AlphaScreen JMJD2A-Tudor / H3K4me3 peptide binding; series mostly up to 114 µM. (qHTS replaces the single test concentration by a dilution series.)
Sequence of Lysine-specific demethylase 4A (Homo sapiens) (O75164 whole entry, looked up, the tested form may be a part): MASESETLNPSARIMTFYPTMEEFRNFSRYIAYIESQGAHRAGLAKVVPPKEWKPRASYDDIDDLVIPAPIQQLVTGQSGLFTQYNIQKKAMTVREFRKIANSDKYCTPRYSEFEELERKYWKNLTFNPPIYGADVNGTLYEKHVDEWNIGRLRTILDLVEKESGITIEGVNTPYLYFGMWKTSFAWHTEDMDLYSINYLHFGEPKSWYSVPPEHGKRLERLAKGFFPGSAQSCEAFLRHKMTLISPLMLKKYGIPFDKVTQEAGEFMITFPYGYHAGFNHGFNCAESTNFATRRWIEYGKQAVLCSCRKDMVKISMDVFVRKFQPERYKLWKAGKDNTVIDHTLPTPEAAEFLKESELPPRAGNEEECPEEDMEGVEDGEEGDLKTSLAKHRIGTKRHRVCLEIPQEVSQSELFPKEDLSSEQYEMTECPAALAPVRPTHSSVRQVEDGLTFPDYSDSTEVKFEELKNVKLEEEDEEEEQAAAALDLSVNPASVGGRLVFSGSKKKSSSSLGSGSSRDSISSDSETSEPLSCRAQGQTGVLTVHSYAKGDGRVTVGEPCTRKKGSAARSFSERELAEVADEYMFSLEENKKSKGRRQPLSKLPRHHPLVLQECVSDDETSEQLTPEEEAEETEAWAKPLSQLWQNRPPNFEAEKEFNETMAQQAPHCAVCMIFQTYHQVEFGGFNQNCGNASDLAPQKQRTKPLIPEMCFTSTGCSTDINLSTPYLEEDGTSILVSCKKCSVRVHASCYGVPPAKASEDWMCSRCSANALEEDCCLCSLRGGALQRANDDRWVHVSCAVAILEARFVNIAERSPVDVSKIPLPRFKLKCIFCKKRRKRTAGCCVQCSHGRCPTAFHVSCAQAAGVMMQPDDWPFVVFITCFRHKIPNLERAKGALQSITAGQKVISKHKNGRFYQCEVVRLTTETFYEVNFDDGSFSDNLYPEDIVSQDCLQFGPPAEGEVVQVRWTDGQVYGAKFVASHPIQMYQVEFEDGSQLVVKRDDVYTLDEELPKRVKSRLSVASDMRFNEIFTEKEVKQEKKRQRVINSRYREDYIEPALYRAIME
Take `COCC(C)N=CC1=C(O)CC(C)(C)CC1=O` (centres undefined): the Potency result is “inactive”.
Turning to `CCOC(=O)Cc1csc(NC(=O)CSc2nc(C)cc(=O)[nH]2)n1`, the Potency is 20 µM (active).
In the case of `O=c1ccc2c(-c3ccccc3S(=O)(=O)O)c3ccc(O)c(O)c3oc-2c1O`, the Potency is 0.708 µM (active).
Regarding `COc1cccc(N2CCN(c3ccc4nnc(CCC(=O)N5CCN(C)CC5)n4n3)CC2)c1`, the Potency result is “inactive”.
With `Cc1c(N=Nc2ccc(N(C)C)cc2)c(=O)n(-c2ccccc2)n1C`, the Potency result was “inactive”.
In the case of `O=C(Nc1cc(Cl)cc(Cl)c1)c1ccc2c(c1)N(Cc1cccc(Cl)c1)C(=O)c1ccccc1S2=O` (centres undefined), the Potency entry was “inactive”.
As to `CC(=O)N1CCc2cc(Br)cc(S(=O)(=O)CCC(=O)NCCc3ccc(Cl)cc3)c21`, the Potency entry is “inactive”.
As to `Cc1ccc(NC(=O)Cc2ccc(NC(=O)N3CCCCc4ccccc43)cc2)cc1`, the Potency result was “inactive”.
Turning to `CCc1nnc2c3ccccc3nc(N3CCN(c4ccc(C)cc4C)CC3)n12`, the Potency result was “inactive”.
On to `O=S(=O)(c1cccc(C(F)(F)F)c1)N1CCN(c2nc(-c3cccs3)nc3ccccc23)CC1`, for which the Potency result is “inactive”.
The same measure for `COc1ccc(Cl)cc1NC(=O)CCS(=O)(=O)c1ccc(Br)cc1`: 22.4 µM (active); for `Cc1cccc(N2CCN(C(=O)c3cccc(S(=O)(=O)N4CCc5ccccc5C4)c3)CC2C)c1` (centres undefined): “inactive”; for `Cn1c(=O)c2sccc2n2c(CCC(=O)NCc3ccccc3Cl)nnc12`: “inactive”.
`CN(C)CCCn1c(SCc2ccc(Cl)cc2)nnc1-c1ccncc1`: the Potency is 20 µM (active).
The same measure for `CCCCN=C1N/C(=C\c2ccco2)C(=O)N1c1ccccc1`: “inactive”; for `CC1CN(C(=O)N2CCC(C(=O)NCc3cccs3)CC2)c2ccccc2O1` (centres undefined): “inactive”.
Consider `O=C(CCN1CCc2ccccc2C(O)(c2ccccc2)C1)c1ccc2c(c1)OCCO2` (centres undefined), for which the Potency was 79.4 µM (active).
Take `CCCc1cc(=O)n2[nH]c(NCc3ccc(CC)cc3)nc2n1`: the Potency result is “inactive”.
Regarding `CCOC(=O)c1ccc(NC2=CC(c3ccc(OCC)cc3)N(c3ccc(C(=O)OCC)cc3)C2=O)cc1` (centres undefined), the Potency entry is “inactive”.
On to `CN1CCN(C(=O)c2ccc(-c3ccc(Br)cc3)o2)CC1`, for which the Potency entry is “inactive”.
Then `CCn1c(SCC(=O)NC2CCCC2)nnc1-c1ccoc1C`, with “inactive”; and `Cc1cc(/C=C2/SC(=O)N(CC(=O)OC(C)C)C2=O)c(C)n1C`, with “inactive”; and `COc1ccc(Cn2c(=O)n(-c3ccccc3C)c(=O)c3c4c(sc32)CN(C(C)=O)CC4)cc1`, with “inactive”.
As to `CCOc1ccc(CCNC(=O)c2ccc3c(c2)sc2nc(-c4ccc(F)cc4)cn23)cc1OCC`, the Potency result was “inactive”.
Then `COc1cc2c(cc1OC)C(c1ccccc1Br)NC(=O)C2` (centres undefined), with “inactive”.
For `CCOc1cccc2cc(-c3cn4c(n3)sc3cc(C)ccc34)c(=O)oc12`, the Potency entry was “inactive”.
As to `Cc1cccc(N=Nc2c(O)[nH]c3ccc(F)cc23)c1`, the Potency entry is “inactive”.
Then `CC(NC(=O)c1ccco1)C(=O)Nc1nc(-c2ccccn2)cs1` (centres undefined), with 44.7 µM (active).
`CC1CCCCN1S(=O)(=O)CCNC(=O)c1ccccc1` (centres undefined): the Potency entry is “inactive”.
Take `COc1ccccc1Cc1nc2ccccc2nc1SCC(=O)N1CCCc2ccccc21`: the Potency result is “inactive”.
Then `CCc1ccc(NC(=O)c2ccc(Cn3cc([N+](=O)[O-])cn3)cc2)cc1`, with “inactive”.
With `O=C(Nc1nnc(Cc2ccc(Cl)cc2)s1)c1ccncc1`, the Potency entry is “inactive”.
Take `O=C(NCc1ccc(F)cc1)c1ccc2nc(N3CCCCC3)sc2c1`: the Potency entry was “inactive”.
As to `Cc1c(NC(=O)c2cc(=O)c3ccccc3o2)c(=O)n(-c2ccccc2)n1C`, the Potency entry is “inactive”.
For the compound `CC(C)(C)n1nnnc1C(c1ccccc1F)N1CCN(C(=O)c2ccco2)CC1` (centres undefined), the Potency entry is “inactive”.
The same measure for `COc1ccc(NC(C(=O)Nc2cccc(C(C)=O)c2)c2ccccc2)cc1` (centres undefined): 17.8 µM (active).
`CC(Sc1nnnn1C1CCCCC1)C(=O)O` (centres undefined): the Potency was 11.2 µM (active).
Turning to `O=[S+]([O-])(c1ccc(OC(F)(F)F)cc1)N1CCN([S+](=O)([O-])c2ccc3c(c2)OCCO3)CC1`, the Potency entry is “inactive”.
Consider `COC1C(CO)OC(n2cnc3c(=S)nc(N)[nH]c32)C1O` (centres undefined), for which the Potency is 17.8 µM (active).
As for `CCOc1ccc(-n2c(C)nc3c(cnn3-c3ccc(C)cc3)c2=O)cc1`, the Potency result was “inactive”.
In the case of `CCCN1CCN(CCCNC(=O)c2ccc3nc(Cc4ccccc4)oc3c2)CC1`, the Potency entry was “inactive”.
For the compound `CCN1CCN(CCCNC(=O)c2cnn(-c3ccc(C)cc3C)c2C2CCN(C(=O)OC(C)(C)C)CC2)CC1`, the Potency result was “inactive”.
In the case of `Cc1ccc(S(=O)(=O)N2CCN(C(=O)N3CCOCC3)CC2)c(C)c1`, the Potency entry is “inactive”.
In the case of `CC(=O)c1sc(N/N=C/c2ccc(C(C)C)cc2)nc1C`, the Potency result was “inactive”.
The same measure for `O=C(N/N=C/c1ccccn1)c1cccc(NC(=O)c2ccc(Cl)cc2)c1`: “inactive”; for `Cc1cc(-c2n[nH]c(=S)n2/N=C/c2ccco2)n[nH]1`: 3.98 µM (active).
As to `CCN(CC)c1ccc(NC(=O)CN2C(=O)c3cccnc3Oc3ccc(Cl)cc32)c(C)c1`, the Potency entry was “inactive”.
On to `CN(CCOc1ccc(CC2SC(=O)NC2=O)cc1)c1ccccn1` (centres undefined), for which the Potency result is “inactive”.
Consider `CCN(c1ccc(Cl)cc1)S(=O)(=O)c1nnc(NC(=O)c2ccco2)s1`, for which the Potency result was “inactive”.
For `COc1ccc(N2CCN(C(=O)CSCc3nc(-c4ccccc4Cl)oc3C)CC2)cc1`, the Potency is 50.1 µM (active).
As for `Cc1cc(C)n2nc(C(=O)N3CCN(Cc4ccc5c(c4)OCO5)CC3)nc2n1`, the Potency result is “inactive”.
In the case of `O=c1c(=O)n(Cc2c(F)cccc2Cl)ccn1Cc1ccccc1`, the Potency result was “inactive”.
For `CN1C(=O)/C(=C/c2ccco2)SC1=Nc1cccc(C(=O)O)c1`, the Potency is 79.4 µM (active).
For `CCOc1cc(C2C(C(=O)c3ccco3)=C(O)C(=O)N2Cc2ccccc2)ccc1O` (centres undefined), the Potency entry is “inactive”.
Regarding `CCn1c(CNC(=O)C23CC4CC(CC(C4)C2)C3)nnc1SCC(=O)Nc1ccc(OC)cc1`, the Potency result was “inactive”.
Regarding `CCC(Sc1nnc(-c2ccc(OC)cc2)c(-c2ccc(OC)cc2)n1)C(=O)NC1CCCCC1` (centres undefined), the Potency entry is “inactive”.
`CCC1CCCCN1C(=S)Nc1ccc(C(C)=O)cc1` (centres undefined): the Potency entry was “inactive”.
Turning to `Cc1ccc(CNCc2ccc3c(c2)OCO3)c(C)c1`, the Potency is 39.8 µM (active).
Regarding `Cc1ccc(COc2ccc(/C=N/NC(=O)CN3CCCCC3)cc2)cc1`, the Potency entry was “inactive”.
For the compound `COc1cc(Nc2nc(-c3ccc(OC)c(OC)c3)nc3ccccc23)cc(OC)c1`, the Potency entry was “inactive”.
In the case of `CCCCC(CC)CNC(=O)C1CCN(S(=O)(=O)c2cccc3nsnc23)CC1` (centres undefined), the Potency entry was “inactive”.
As to `CC(=O)N1c2ccccc2CC1C(=O)N1CCN(c2ccc(F)cc2)CC1` (centres undefined), the Potency entry is “inactive”.
Then `Nc1nnnn1/N=C/c1cccs1`, with “inactive”.
Then `O=C(NCCCn1ccnc1)C(=O)NCC1OCCN1S(=O)(=O)c1cc(F)ccc1F` (centres undefined), with 39.8 µM (active).

For the origin of these results see PubChem BioAssay AID504339 (National Center for Advancing Translational Sciences (NCATS), 2011).
